From the supplement of paper PMC10338343
± gives the standard deviation. Over roughly 6,600 sequences, “pre-steady-state target cleavage rate” has its median near 0.07; the highest 2% begin near 0.72. The sample holds the highest values, similar sequences and a random draw of the others, so the mix is not that of the screen.

tested on: MIWI (PIWIL1) piRISC loaded with Kctd7 piRNA (30 nt); assay: pre-steady-state target cleavage rate (min^-1); MIWI and MILI are mouse PIWI proteins and EfPiwi is from a freshwater sponge; tags in brackets are library labels; higher = faster piRNA-guided slicing of the target; details: guide: Kctd7 piRNA 5'p-UGUUAAUCUCUCAGAGAAGGUGACAGUGAU; auxiliary factor: 500 nM mouse GTSF1
Protocol: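 Cleave-'n-Seq: a library of target RNAs (target site embedded in constant flanks, ACAGCATTCCGCGTTAGTGATATCCG... 5' flank; DNA-blocked outside the site) at 0.1 nM was incubated with 1 nM active mouse MILI or MIWI piRISC (synthetic 5'-monophosphorylated piRNA guide) with or without 500 nM mouse GTSF1 at 33 °C for 1 min to 16 h. Uncleaved targets were sequenced and normalised to non-target controls, and the pooled three trials were fitted to a burst-and-steady-state model to give the pre-steady-state cleavage rate (min^-1; k3 is constrained to at most 1e-4). Sequence is the target site only; target names encode pairing extent (gX:gY) and contiguous / 1-mismatch / 2-mismatch / bulge geometry. Fits with R² ≤ 0 are excluded.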

| Sequence | pre-steady-state target cleavage rate |
| --- | --- |
| UACACUGUCACCUGCUCUGAGAGAUUAACA | 0.571 ± 0.03 |
| UAGACUGUGACCUUCUCUGAGAGAUUAUCA | 0.246 ± 0.033 |
| UUCACUGUCACCUUACUCUGAGAGAUUAACA | 0.522 ± 0.026 |
| UACACUGUCACCUUCUCUCUGAGAUUAACA | 0.0197 ± 0.0062 |
| UACUCUGUCACCUUCUGUGAGAGAUUAACA | 0.533 ± 0.025 |
| UAGACUGUCACCUUCUCUGAGAGAUUAAUA | 0.414 ± 0.035 |
| UAGUGAGUCACCUUCACUGAGAGAUUUUGA | 0.0525 ± 0.017 |
| UACACUGUCACCUCCUCUGAGAGAUUAACA | 0.731 ± 0.026 |
| AUGACUGUCACGUUCUCUGAGAGAUUAACA | 0.755 ± 0.054 |
| UAGUGACUCACGUUCUCUGAGAGAUUUUGA | < 0.0001 |
| UAGAGUGUCACCUUCUCUGAGAGAUUAACA | 0.72 ± 0.035 |
| UAGUGAGUCACCUUCUCUGAGAGUAUAUGA | 0.0298 ± 0.012 |
| UAGUGACUCACCUUCUCUGAGUGAUUAACA | 0.0244 ± 0.0052 |
| UAGACUGUCAGCUUCUCUGUGAGAUUAACA | 0.198 ± 0.0095 |
| UAGUGACAGUGCUUCACUGAGAGAUUAACA | 0.00805 ± 0.0033 |
| UACACUGACACCUUCUCUGAGAGUUUAACA | 0.904 ± 0.3 |
| AUCACUAGUCACCUUCUCUGAGAGAUUAACA | 0.724 ± 0.04 |
| UACCCUGUCACCUUCUCUGAGAGAUUAACA | 0.638 ± 0.034 |
| AUCACUGUCACCUUCACUGAGUGAUUAACA | 0.0332 ± 0.007 |
| AUGACUGUCACCAUCUCUGAGAGAUUAACA | 0.817 ± 0.06 |
| UACACGGUCACCUUCUCUGAGAGAUUAACA | 0.593 ± 0.027 |
| UUCCCUGUCACCUUCUCUGAGAGAUUAACA | 0.502 ± 0.037 |
| UAGACUCACACCUUCUCUGAGAGAUAUUGA | 0.0233 ± 0.0066 |
| UUCACUGUCACCUUCUCUGAGAGUUUAUCA | 0.27 ± 0.061 |

| Sequence | pre-steady-state target cleavage rate |
| --- | --- |
| UUCACUGUCACCUUCUCUCUCAGAUUAACA | 0.00363 ± 0.0035 |
| AUCACUGUCACCUAGUCUGAGAGAUUUUGA | 0.0964 ± 0.023 |
| UAGUGACAGUCCUUCUCUGAGAGUAUUAACA | 0.0116 ± 0.0023 |
| UACAGUGUCACCUUCUGUGAGAGAUUAACA | 0.662 ± 0.028 |
| UAGUCUGUCACCUUCUCUGAGAGUUUAACA | 0.365 ± 0.053 |
| UAGACUGUCACCUACUCUGAGAGUUUAACA | 0.147 ± 0.023 |
| UAGUGACACACCAACUCUGAGAGAUUAACA | 0.0222 ± 0.0043 |
| AACACUGUCACGUUCUCUGAGAGAUUAACA | 0.71 ± 0.035 |
| UAGUGAGUCACCUUCUCUGAGUCUUUAAGA | 0.00546 ± 0.0039 |
| UUCACUGUCAGCUUCUCUGAGAGAUUAUCA | 0.24 ± 0.027 |
| AUCACUGUCACCUUUCUGAGAGAUUAACA | 0.532 ± 0.025 |
| UACACUGUCACCUUCUGAGAGAGAUUUUGA | 0.0616 ± 0.019 |
| AACUCUGUCACCUUCUCUGAGAGAUUAACA | 0.715 ± 0.034 |
| UAGUGACAGUCCUUCUCUGAGACAUUAACA | 0.0121 ± 0.0033 |
| UACACUCGUCACCUUCUCUGAGAGAUUAACA | 0.77 ± 0.035 |
| AUCAGUGUCAGCUUCUCUGAGAGAUUAACA | 0.734 ± 0.034 |
| UACACUGUCACGAACUCUGAGAGAUUAACA | 0.131 ± 0.019 |
| AUCACUCUCACCUUCUCUGAGAGAUUAACA | 0.551 ± 0.029 |
| UACACUGUCACCUUCUCUGAGGGAUUAACA | 0.611 ± 0.033 |
| AUCGACUGUCACCUUCUCUGAGAGAUUAACA | 0.821 ± 0.059 |
| UACACUGAGACCUUCUCUGAGAGAUAUUGA | 0.0195 ± 0.0074 |
| UAGACUGUCACCUUGUCUGAGAGAUUAUCA | 0.643 ± 0.1 |
| UUCACUGUCACCUUCUCUGACGAGAUUAACA | 0.0334 ± 0.0098 |
| UUCACACUCACCUUCUCUGAGAGAUUUUGA | 0.0972 ± 0.024 |

| Sequence | pre-steady-state target cleavage rate |
| --- | --- |
| UAGACUGUCACCAUCUCUGAGAGAUUAACA | 0.741 ± 0.052 |
| AUCACUGUCAGCUUCUCUGAGAGUUUAACA | 0.149 ± 0.018 |
| UAGUGUGUCACCUUCUCUGAGAGAGUAACA | 0.394 ± 0.046 |
| UUCACUGUCACCUUGUCUGAGAGAUUUACA | 0.671 ± 0.12 |
| UACACUGUCACCUUCACUGAGACAUUAACA | 0.19 ± 0.025 |
| AUCACUGUCACCUUUUCUGAGAGAUUAACA | 0.748 ± 0.029 |
| UUCACUGUCUGCUUCUCUGAGAGAUUAACA | 0.639 ± 0.038 |
| UACACUGUCACCUUUCUCUGAGAGAUUAACA | 0.575 ± 0.029 |
| UAGUGAGUCACCUUCUCUGAGAGAUUAUGA | 0.088 ± 0.019 |
| UUCACUGCUCACCUUCUCUGAGAGAUUAACA | 0.669 ± 0.044 |
| AUUCACUGUCACCUUCUCUGAGAGAUUAACA | 0.737 ± 0.036 |
| AUCACUUUCACCUUCUCUGAGAGAUUAACA | 0.622 ± 0.027 |
| UAGUGACACACCUUCACUGAGAGAUAAACA | 0.112 ± 0.022 |
| AUGAGUGUCACCUUCUCUGAGAGAUUAACA | 0.706 ± 0.032 |
| UUCACUGUGACCUUCUCUGAGAGAUAAACA | 0.214 ± 0.023 |
| UACACAGUCACCUUCUCUGAGAGAUUAACA | 0.589 ± 0.038 |
| UUCACUGUCACCUCUCUCUGAGAGAUUAACA | 0.289 ± 0.022 |
| UUCACUGUACCUUCUCUGAGAGAUUAACA | 0.712 ± 0.036 |
| UAGACUGUCACCUUCUCUGAGAGAUUAACA [g2:g27:cont:t1A] | 0.805 ± 0.05 |
| UAGUGACACACCUUCACUGAGACAUUAACA | 0.17 ± 0.029 |
| UACACUGUCACAUUCUCUGAGAGAUUAACA | 0.676 ± 0.036 |
| UUGACUGUCACCUACUCUGAGAGAUUAACA | 0.689 ± 0.041 |
| AUGACUGUCACCUUCUCUGAGAGAUUAACA | 0.771 ± 0.037 |
| UAGACUGUCACAUUCUCUGAGAGAUUAACA | 0.77 ± 0.051 |

| Sequence | pre-steady-state target cleavage rate |
| --- | --- |
| UUCACAGUCACGUUCUCUGAGAGAUUAACA | 0.685 ± 0.027 |
| UAGUGACUCACGUUCUCUGAGAGAUAAACA | 0.119 ± 0.022 |
| UUCACUGUCAACUUCUCUGAGAGAUUAACA | 0.668 ± 0.028 |
| UAGACUGUCACCUUCUCUGUGACAUUAACA | 0.0186 ± 0.0033 |
| AUCACUGUCACCUCUCUCUGAGAGAUUAACA | 0.515 ± 0.031 |
| AUCACUGUCACCUUCUCUGAGAGAUUAACG [g2:g30:cont:t1G] | 0.713 ± 0.037 |
| ACUCACUGUCACCUUCUCUGAGAGAUUAACA | 0.781 ± 0.054 |
| UCCACUGUCACCUUCUCUGAGAGAUUAACA | 0.68 ± 0.028 |
| UAGUGACAGUGCUUCGCUGAGAGAUUAACA | 0.00389 ± 0.0031 |
| UAGACUGUCACCUUGUCUGAGAGAUUUACA | 0.659 ± 0.12 |
| UAGACUGUCACCUUCUCUGAGAGAUAAUGA | 0.00696 ± 0.0033 |
| UUCACUAGUCACCUUCUCUGAGAGAUUAACA | 0.708 ± 0.032 |
| AAUCACUGUCACCUUCUCUGAGAGAUUAACA | 0.81 ± 0.043 |
| UACACACUCACCUUCUCUGAGAGAUUAACA | 0.568 ± 0.044 |
| UACACAGUCACGUUCUCUGAGAGAUUAACA | 0.679 ± 0.035 |
| UAGUCUGUCACCUUUUCUGAGAGAUUAACA | 0.542 ± 0.029 |
| ACCACUGUCACCUUCUCUGAGAGAUUAACA | 0.715 ± 0.039 |
| UUCACUGACACCUUCUCUGAGAGUUUAACA | 0.591 ± 0.11 |
| UACACUGUCACCUUCUCCGAGAGAUUAACA | 0.351 ± 0.051 |
| UUCUCUGUCACCUUCUCUGAGAGUUUAACA | 0.517 ± 0.07 |
| AUCACUGUCACCAUUCUCUGAGAGAUUAACA | 0.741 ± 0.036 |
| UAGACUGUGACCAUCUCUGAGAGAUUAACA | 0.359 ± 0.025 |
| UAGUGACAGACCUUCUCUGAGACAUUAACA | 0.039 ± 0.0076 |
